Assay results as given in PubChem BioAssay.

biological target: Homeobox protein Hox-A13 (Mus musculus) (UniProt Q62424); assay: inhibitors of HoxA13-DNA binding, primary screen, biochemical, fluorescence polarization, labeled oligonucleotide (AID 1185); conditions: 15 min, higher = more signal, called active from +8 up or from −8 down
Sequence (Q62424 whole entry, looked up): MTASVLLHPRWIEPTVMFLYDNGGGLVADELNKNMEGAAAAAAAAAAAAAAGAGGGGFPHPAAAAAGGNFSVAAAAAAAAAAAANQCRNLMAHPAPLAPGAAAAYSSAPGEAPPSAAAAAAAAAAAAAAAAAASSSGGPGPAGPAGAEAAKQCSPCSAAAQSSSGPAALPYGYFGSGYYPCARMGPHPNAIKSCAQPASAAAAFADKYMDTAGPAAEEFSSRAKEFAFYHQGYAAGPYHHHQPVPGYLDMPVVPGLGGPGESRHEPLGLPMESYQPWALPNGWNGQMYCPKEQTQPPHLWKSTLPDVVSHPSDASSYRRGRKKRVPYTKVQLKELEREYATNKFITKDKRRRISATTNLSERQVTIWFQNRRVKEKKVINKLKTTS

z-score, inactive:
O=C1[C@H]2[C@H]3[C@H](O)[C@H](O)CC(=NOCc4ccccc4)[C@H]3CC[C@H]2C(=O)N1C1CCCCC1 0.449, C[C@@H](c1ccccc1)N1C(=O)[C@H]2[C@H]3[C@H](O)[C@H](O)CC(=NNC(=O)OCc4ccccc4)[C@@H]3CC[C@H]2C1=O 0.963, C[C@H]1CC[C@@H](C(=O)O)N[C@@H]1c1ccc(C#Cc2ccccc2)cc1 -2.16, C[C@H]1CC[C@H]2C(=O)N[C@H](Cc3ccccc3)C(=O)N2[C@@H]1c1ccccc1 -0.879, O=C(NN=C1C[C@@H](O)[C@@H](O)[C@@H]2[C@@H]3C(=O)N(Cc4ccc5c(c4)OCO5)C(=O)[C@@H]3CC[C@@H]12)OCc1ccccc1 -3.09, CCc1cc2c(nc1CC)CCN(CCC(C)=NOCC[C@@H]1C=C[C@H](OC(C)=O)[C@@H](COC(C)=O)O1)C2 -5.38, CCN1C(C)=C(C(=O)OC)[C@@H](c2ccccc2)N2C(=O)[C@](O)(C(=O)OC)CC(C(C)=O)=C12 0.334, CCN1C(=O)[C@H]2[C@H]3[C@H](O)[C@H](O)CC(=NOC[C@@H](O)[C@H]4O[C@@H]5OC(C)(C)O[C@@H]5[C@H]4O)[C@@H]3CC[C@H]2C1=O 0.303, CCOC(=O)[C@H](Cc1ccccc1)NC(=O)CCC1CC(OC(=O)NCc2ccc3c(c2)OCO3)CC2(CCCC(COC(=O)NCCOC)O2)O1 (stereo partly specified) -3.78, CC(CCN1CCCCc2nc(C)c(C)cc21)=NO[C@@H](C)c1cc(-c2c(C)cc(C)cc2C)no1 -2.25, CCCC[C@H]1CN2[C@@H](CC[C@@H](C)[C@@H]2c2ccc(Br)cc2)C(=O)O1 -3.59, CC(=O)OC[C@H]1O[C@H](CCON=C(C)C)C=C[C@@H]1OC(C)=O 0.389, CC(C)=CCCC(C)=CCON=C1C[C@@H](O)[C@@H](O)[C@@H]2[C@@H]3C(=O)N(Cc4ccc5c(c4)OCO5)C(=O)[C@@H]3CC[C@@H]12 -0.814, CCOC(=O)[C@H](Cc1ccccc1)NC(=O)CCC1CC(OC(=O)NCCc2ccc(F)cc2)CC2(CCCC(COC(=O)NCCOc3ccccc3)O2)O1 (stereo partly specified) -2.88, COc1ccc(O[C@H]2C=C[C@@H](c3ccccc3)O[C@@H]2CO)cc1 -1.6, CO[C@H]1COC(=O)CC=C[C@@H](C)COC(=O)[C@H]2CCCN2C(=O)CC=C[C@H]1C -0.292, CC(C)=NO[C@@H](C)c1cn([C@H](CO)Cc2ccccc2)nn1 1.06, COC(=O)[C@H](C)NC(=O)CCC1CC(OC(=O)NCCc2ccc(F)cc2)CC2(CCCC(COC(=O)NCC3CCCCC3)O2)O1 (stereo partly specified) -2.56, CC(C)C(=O)N[C@H]1CCCN1C(=O)C=Cc1ccccc1 -2.18, COC(OC)[C@@H](C)[C@H](OC)[C@@H](C)[C@H](OC)c1ccccc1 -0.402, CC(C)CON=C1C[C@@H](O)[C@@H](O)[C@@H]2[C@@H]3C(=O)N(c4ccc(F)cc4F)C(=O)[C@@H]3CC[C@@H]12 -0.567, CON=C(C)CCN1CCCCc2nc(C)c(C)cc21 -2.24, COC(=O)[C@H](C)NC(=O)CCC1CC(OC(=O)NCc2cccc3ccccc23)CC2(CCCC(COC(=O)NCCc3ccccc3OC)O2)O1 (stereo partly specified) -4.27, OC[C@H]1O[C@H](C#Cc2ccccc2)C=C[C@@H]1O -2.53, CCOC(=O)[C@H](CC(C)C)NC(=O)CCC1CC(OC(=O)NCc2ccc3c(c2)OCO3)CC2(CCCC(COC(=O)NCCc3ccccc3OC)O2)O1 (stereo partly specified) -3.78, C[C@@H]1CC[C@H]2C(=O)O[C@@H](CN=[N+]=[N-])CN2[C@H]1c1ccc(Br)cc1 -0.917, CO[C@@H]1COC(=O)CC=C[C@H](C)[C@H](OC)COC(=O)[C@@H]2CCCN2C(=O)CC=C[C@H]1C -1.11, COc1ccc(COC(=O)NN=C2C[C@@H](O)[C@@H](O)[C@@H]3[C@@H]4C(=O)N(C5CCCCC5)C(=O)[C@@H]4CC[C@@H]23)cc1 -4.36, CCN1C(=O)[C@H]2[C@H]3[C@H](O)[C@H](O)CC(=NO[C@@H]4O[C@H](CO)[C@@H](O)[C@H](O)[C@H]4O)[C@H]3CC[C@H]2C1=O -0.898, COC(=O)[C@@H]1CC[C@H](C)[C@@H](c2ccc(Br)cc2)N1C[C@@H](O)CN=[N+]=[N-] -3.81, COC(=O)[C@H](C)NC(=O)CC=C[C@@H](C)[C@@H]1C=C[C@H](O)[C@@H](CO)O1 -0.56, CC(C)=NOC[C@@H](O)[C@H]1O[C@@H]2OC(C)(C)O[C@@H]2[C@H]1O 0.483, CCOC(=O)[C@H](CC(C)C)NC(=O)CCC1CC(OC(=O)NCc2ccc3c(c2)OCO3)CC2(CCCC(COC(=O)NCCOC)O2)O1 (stereo partly specified) -5.34, CCOC(=O)CCN1C(=O)[C@H]2[C@H]3[C@H](O)[C@H](O)CC(=NO[C@@H]4O[C@H](CO)[C@@H](O)[C@H](O)[C@H]4O)[C@H]3CC[C@H]2C1=O -0.139, C[C@@H]1CC[C@H]2C(=O)OC(Cc3ccccc3)CN2[C@H]1c1ccc(Br)cc1 (stereo partly specified) -3.22, O=C1[C@H]2[C@H]3[C@H](O)[C@H](O)CC(=NO[C@@H]4O[C@H](CO)[C@@H](O)[C@H](O)[C@H]4O)[C@H]3CC[C@H]2C(=O)N1C[C@@H]1CCCO1 0.594
